Bioassay records: PubChem BioAssay, National Center for Advancing Translational Sciences (NCATS)
HT1080 IDH1KD tx – toxicity to HT-1080 IDH1 knockdown cells (counter line) | hit rate 2% among 360,000 | HT-1080 IDH1 knockdown viability, ATP luminescence, 48 h | Potency, µM (series often up to 46.1 µM), most hits filed as cytotoxic
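IDH1KD HT-1080 cells, 750/well, RPMI + 5% FBS; compound pinned after 2 h settling; 48 h, 37 °C; CellTiter-Glo luminescence; % activity normalised to DMSO and no-cell wells; curves fitted, classed by r2 and efficacy.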
KB-3-1 cytotox – kills parental KB-3-1 adenocarcinoma cells | AID 1347075 | hit rate 1.4% among 400,000 | Potency, µM (highest dose often 46.1 µM), actives largely listed as cytotoxic | KB-3-1 viability, CellTiter-Glo ATP luminescence, 72 h; further: nearly all actives have a fitted effect of over 60% in size
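Multi-concentration cytotoxicity screen in KB-3-1 cells grown in DMEM lacking phenol red with 10% FBS. After 72 h at 37 °C with compound, ATP-dependent luminescence was recorded.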
MCF10A rereplic – inducers of DNA re-replication in MCF 10A breast cells | MCF 10A DNA re-replication, Hoechst nuclear intensity, 48 h | Potency, µM (doses to about 46.1 µM), usual class: activators | hit rate 2.9% among 350,000 | AID 624296; further: nearly all actives have a fitted effect of over 50% in size
SW480 rereplic – inducers of DNA re-replication in SW480 colon cancer cells; SW480 DNA re-replication, Hoechst DNA content imaging, 48 h; hit rate 1.8% among 340,000; Potency, µM (titrated, usually from 46.1 µM), usual class: activators; further: nearly all actives have a fitted effect of over 55% in size
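250 cells/well; 23 nL cpd via pin tool; 48 hr, 37 C, 5% CO2; Hoechst 40 min; imager read of total nuclear intensity, ex 405/em 500-530 nm.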
KB-V1 MDR tox – kills drug-selected multidrug resistant KB-V1 cells; AID 1347076; Potency, µM (doses to about 46.1 µM), usual class: cytotoxic; KB-V1 MDR cells viability, CellTiter-Glo, 72 h; hit rate 3.4% among 400,000; further: nearly all actives have a fitted effect of over 60% in size
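KB-V1 cells (P-gp-expressing MDR subline of KB-3-1) in phenol-red-free DMEM with 10% FBS were exposed to library compounds over a concentration series for 72 h at 37 degrees C. Viability read by CellTiter-Glo luminescence; concentration-effect curves fitted after normalization.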
HT1080NT lethal – kills 2HG-producing HT-1080-NT fibrosarcoma cells | HT-1080-NT fibrosarcoma viability, CellTiter-Glo ATP luminescence, 48 h | Potency, µM (series often up to 46.1 µM), actives largely listed as cytotoxic | hit rate 1.6% among 360,000;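 further: NT is the 2HG producing partner of a matched IDH1 knockdown line; nearly all actives have a fitted effect of over 55% in size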
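Compounds were tested in concentration-response format on HT-1080-NT cells for 48 hours at 37 degrees C. Cell viability came from CellTiter-Glo luminescence; curves were classified by r2, response magnitude and activity.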
Numbers stand for hits; i = inactive; ? = inconclusive; nt = not tested or not shown. Hits are enriched below; roughly 8% of the tested compounds scored in any of these assays. The call rests on the fitted dose curve; in most records, active means well fitted curve in the direction sought with a large enough effect; inconclusive means small, poorly fitted or top-dose-only effect, or another doubt; inactive means no such curve, though single readings can be large; an effect the other way counts as inactive or inconclusive.

SMILES	HT1080 IDH1KD tx	KB-3-1 cytotox	MCF10A rereplic	SW480 rereplic	KB-V1 MDR tox	HT1080NT lethal
Cc1ccc(-n2c(=O)c3c4c(sc3n(CC(=O)Nc3ccccc3C)c2=O)CCCCC4)cc1C	nt	i	nt	nt	i	nt
CC(C)(C)/C(O)=C/c1nc2ccccc2[nH]c1=O	i	i	i	i	i	i
Cc1ccc(-n2nc3c(=O)n(CC(=O)c4ccc(F)cc4)nc(C)c3c2C)cc1	i	i	?	i	2.9µM	i
O=C(Nc1cccc(C(F)(F)F)c1)C1CCCN(S(=O)(=O)c2cccc3nsnc23)C1 (stereo not given)	nt	i	nt	nt	i	nt
Cc1ccc(Cn2cc(CN3CC(N4CCN(Cc5ccccc5F)CC4)CS3(=O)=O)nn2)cc1 (stereo not given)	i	?	nt	nt	10µM	i
CCOC(=O)CN1C(=O)N[C@@H](c2ccc(Br)cc2)C(C(=O)OC)=C1C	i	i	i	i	i	i
N#CC1=C(N)C(C#N)(C#N)[C@H](c2c(F)cccc2F)[C@H]2CC3(CC=C12)OCCO3	10µM	6.5µM	4.1µM	3.3µM	?	?
COc1cccc(NC(=O)CC2SC(=Nc3ccccc3)NC2=O)c1 (stereo not given)	i	i	i	i	16.4µM	i
COc1ccc(-c2nc3c4ccccc4n(CC(=O)N4CCN(c5ccccc5OC)CC4)c(=O)n3n2)cc1	nt	i	nt	nt	i	nt
CCOC(=O)c1c(NC(=O)CSc2nnc(CNC(=O)c3ccco3)n2C)sc2c1CCC2	i	i	i	i	21µM	i
Cc1cccc(C)c1NC(=O)Cn1c(=O)n(Cc2ccccc2)c(=O)c2c(C)c(C(=O)N(C)C)sc21	nt	i	nt	nt	i	nt
CC(C)C[C@H](NC(=O)c1nc[nH]c1C(=O)NCCCCCNC(=O)OC(C)(C)C)C(=O)OCc1ccccc1	i	i	?	i	?	i
Cn1c(/C(C#N)=C(\O)c2cccc(F)c2)nc2ccccc21	?	i	i	i	i	?
Cc1cc2cc3c(cc2nc1SCC(=O)Nc1nc(C)c(C)s1)OCO3	?	?	4.1µM	i	i	i
N#Cc1c(NC(=O)C2CC(c3ccccc3Cl)=NO2)sc2c1CCC2 (stereo not given)	i	i	21µM	i	26µM	i
NC(Cc1ccccc1)c1csc(NC(=O)c2cccc(OC(F)(F)F)c2)n1 (stereo not given)	?	?	nt	nt	?	14.6µM
O=C1NC[C@H](CCCCN2C[C@H](Cc3ccccc3)N(CCC3CCCCC3)C(=O)C2=O)N(CCC2CCCCC2)C1=O	i	?	nt	nt	i	i
COc1ccc(N(CC(=O)N2CCc3ccccc32)S(=O)(=O)c2c(C)noc2C)cc1	i	?	?	i	10µM	i
O=C(CNC(=O)C(c1ccccc1)c1ccccc1)OCC(=O)c1cccc2ccccc12	nt	i	nt	nt	i	nt
CCCCCCn1ccc(=N)cc1	i	8.2µM	i	i	i	i
COc1ccc(CN2C(=O)c3ccccc3C(/C=N\OCc3ccc(C)cc3)C2=O)cc1 (stereo not given)	i	20.6µM	i	i	?	i
CC1(C)S[C@@H]2C(C(=O)O)NC(=O)N2C1C(=O)O (stereo not given in full)	nt	i	nt	nt	i	nt
CCOC(=O)c1cnc(SCCc2ccccc2)nc1N	i	i	i	i	23µM	i
CN(Cc1ccccc1)c1ccc(/C=C/c2nc3ccccc3s2)cc1	nt	7.3µM	nt	nt	i	nt
Nc1nc2ccccc2n1C(=O)c1ccccc1	?	i	i	i	?	?
SMILES	HT1080 IDH1KD tx	KB-3-1 cytotox	MCF10A rereplic	SW480 rereplic	KB-V1 MDR tox	HT1080NT lethal
CCCn1c(=O)sc2cc(NC(=O)c3ccc(OC)c(Br)c3)ccc21	nt	23µM	nt	nt	i	nt
C=CCC1(CC=C)CCCN1C(=O)c1cc(COc2ccc(C)nc2)on1	2.9µM	?	i	i	i	21µM
O=C(N/N=C/c1cn(-c2ccccc2)nc1-c1cccnc1)c1ccccc1	?	i	12µM	?	i	i
NC(=S)N/N=C\c1ccc(-c2cccc(Cl)c2Cl)o1	i	5.8µM	?	i	1.3µM	i
O=C(/C=C/Nc1ccccc1Oc1ccccc1)c1ccco1	i	i	14.6µM	i	?	i
O=C(O)c1ccc(N[C@@H]2OC[C@@H](O)[C@@H](O)[C@@H]2O)cc1	nt	nt	i	i	nt	nt
Fc1ccc(CNc2nc3ccc(Cl)cc3n3nnnc23)cc1	nt	i	nt	nt	i	nt
COC(=O)c1ccc(C(=O)OC)c(NC(=S)N2CCN(c3ccccc3)CC2)c1	i	i	i	?	?	i
CC(C)c1ccccc1NC(=O)Nc1nc(C(N)Cc2ccc(C(F)(F)F)cc2)cs1 (stereo not given)	?	?	nt	nt	?	5.8µM
O=C(CN(CCc1c[nH]c2ccccc12)S(=O)(=O)c1ccccc1)N1CCCCCC1	nt	i	nt	nt	i	nt
COc1ccc(C(=O)Oc2cccc(Nc3ncnc4ccccc34)c2)cc1OC	i	?	?	i	18µM	i
O=c1[nH]c2cc([N+](=O)[O-])ccc2c2ccc([N+](=O)[O-])cc12	i	i	i	i	i	i
O=S(=O)(NC1c2cccc3cccc(c23)C1N1CCNCC1)c1ccccc1 (stereo not given)	?	i	i	i	i	?
O=C(Nc1cccc(Cl)c1)Nc1nnc(CC2=CCCCC2)s1	i	23µM	?	i	i	i
CC(=O)Nc1cccc(NC(=O)c2ccccc2OCc2c(C)noc2C)c1	i	i	i	i	i	i
CO[C@H]1C[C@@H]2CC[C@@H](C)[C@@](O)(O2)C(=O)C(=O)N2CCCC[C@H]2C(=O)O[C@H]([C@H](C)C[C@@H]2CC[C@@H](O)[C@H](OC)C2)CC(=O)[C@H](C)/C=C(\C)[C@@H](O)[C@@H](OC)C(=O)[C@H](C)C[C@H](C)/C=C/C=C/C=C/1C	nt	?	?	?	i	nt
COc1cccc(CSc2nc3n(n2)C(CC(C)C)C(C(=O)Nc2ccccc2OC)=C(C)N3)c1 (stereo not given)	nt	i	nt	nt	i	nt
Cc1ccc2c(c1)Cc1c(nc(-c3ccc(F)cc3)nc1SCC(=O)N1CCCCC1)O2	nt	i	nt	nt	i	nt
Cc1ccc(Cl)cc1N1CCN(C(=O)c2c(C)oc3ncnc(N4CCCCC4)c23)CC1	nt	i	nt	nt	i	nt
Cc1cc(=O)oc2cc(OCC(=O)N3c4ccccc4CC3C)ccc12 (stereo not given)	2.6µM	2.9µM	2.5µM	1.6µM	2.6µM	2.6µM
CC(OC(=O)c1ccccc1NS(=O)(=O)c1cccc(N)c1)C(=O)N(C)Cc1ccccc1 (stereo not given)	i	?	i	i	3.7µM	i
CN(Cc1cn[nH]c1-c1ccc2c(c1)OCO2)C1CCOCC1	i	i	i	i	i	i
CCN(CC)c1ccc(NC(=O)c2ccc3c(c2)OCO3)cc1	21µM	?	i	?	?	?
COCCNc1nc2c(c(=O)n(Cc3ccc(OC)cc3)c(=O)n2C)n1C	i	i	i	i	i	i
COc1cccc(NC(=O)CSc2nccn2Cc2ccc3c(c2)OCO3)c1	nt	i	nt	nt	i	nt
COc1ccccc1NC(=O)Cn1cnc2c(cnn2-c2ccc(C)c(C)c2)c1=O	i	i	i	i	13µM	i
CCOC(=O)Cc1c(C)nc2c(-c3ccc(Cl)cc3)c(C)[nH]n2c1=O	10µM	?	i	i	?	13µM
Cc1ccccc1OCC(=O)Nc1nnc(S(=O)(=O)N2CCCCCC2)s1	nt	i	nt	nt	i	nt
